{
  "source": "PubChem BioAssay (EPA / NIEHS)",
  "note": "“And” between values parts separate entries of the source, which are not always exact repeats. Identical values can stand only once. The source made the active and inactive calls. Rule for the calls: active = hit-call score of the fitted dose curve at least 0.9, where 1 is the maximum; inactive = score below 0.9.",
  "data": [
    {"assay": "ATG_ERE_CIS: Attagene CIS-FACTORIAL HepG2 Assay for Estrogen Response Element (ERE) (AID 2282940)", "conditions": "HepG2 ERE cis-reporter, Attagene RNA transcript; actives raise or lower the signal", "protocol": "ATG_CIS is a cell-based, multiplexed-readout assay that uses HepG2, a human liver cell line, with measurements taken at 24 hours after chemical dosing in a 24-well plate.ATG_ERE_CIS is one of 52 assay component(s) measured or calculated from the ATG_CIS assay. It is designed to make measurements of mRNA induction, a form of inducible reporter, as detected with fluorescence intensity signals by Reverse transcription polymerase chain reaction (RT-PCR) and Capillary electrophoresis technology.Data from the assay component ATG_ERE_CIS was analyzed into 1 assay endpoint. This assay endpoint, ATG_ERE_CIS, was analyzed with bidirectional fitting relative to DMSO as the negative control and baseline of activity. Using a type of inducible reporter, measures of mRNA for gain or loss-of-signal activity can be used to understand the reporter gene at the transcription factor-level as they relate to the gene ESR1. Furthermore, this assay endpoint can be referred to as a primary readout, because this assay has produced multiple assay endpoints where this one serves a reporter gene function. To generalize the intended target to other relatable targets, this assay endpoint is annotated to the nuclear receptor intended target family, where the subfamily is steroidal.\nHuman liver HepG2 cells are transiently transfected with multiple reporter transcription units (MRTUs) in 6-well plates using FuGene 6 reagent (Roche; 3 ml FuGene/1 mg DNA). The MRTU constructs are regulated by a cis-regulating element (promoter). […] A major difference between the CIS and TRANS system is that in CIS activities of endogenous TFs are measured, whereas the TRANS assay evaluates changes in activities of exogenous, chimeric NR-Gal4 proteins. […] At the end of 24 hour incubation, total RNA was isolated using TriZol reagent (Invitrogen). The isolated RNA is then reverse-transcribed using oligo(dT) primer and Mo-MLV reverse transcriptase (Invitrogen) with DNAse I (Ambion) treatment for 30 min. The one-tenth of the produced cDNA was amplified by PCR using Taq DNA polymerase (Invitrogen) and two reporter sequence-specific primers. The PCR products were fluorescently labeled by primer extension with 6-arboxyfluorescein (6-FAM) 5'-labeled reporter sequence-specific primer (2 min at 95 C, 20 s at 68 C and 10 min at 72 C) and these products were digested with 5U of HpaI (New England Biolabs) for 2h at 37 C. The fragments were purified using Qiaquick PCR columns (Qiagen), analyzed on an ABI 3130xL genetic analyzer (Applied Biosystems) with peak positions identified by using a set of X-rhodamine (ROX)-labeled MapMarker1000 molecular weight standards (BioVentures). The raw capillary electrophoresis data was processed using Attagraph software (Attagene).", "values": [
      {"smiles": "CCN(CC)CC", "outcome": "inactive"},
      {"smiles": "CCO[Si](C)(C)OCC", "outcome": "inactive"},
      {"smiles": "C/C=C/C(=O)C1=C(C)CCCC1(C)C", "outcome": "inactive"},
      {"smiles": "Cc1cc(Cc2cc(C)cc(C(C)(C)C)c2O)c(O)c(C(C)(C)C)c1", "outcome": "inactive"},
      {"smiles": "CCCCCCCCC(C)=O", "outcome": "inactive"},
      {"smiles": "COCC1CCC(CO)CC1", "note": "(stereo not given)", "AC50": "24.4 µM (active)"},
      {"smiles": "Oc1ccc(Cc2ccccc2O)cc1", "AC50": "7.8 µM (active)"},
      {"smiles": "OCCN1CN(CCO)CN(CCO)C1", "outcome": "inactive"},
      {"smiles": "COC(=O)C(F)(F)C(F)(F)C(F)(F)C(F)(F)C(F)(F)F", "outcome": "inactive"},
      {"smiles": "Oc1c(Cl)cc(Cl)cc1Sc1cc(Cl)cc(Cl)c1O", "outcome": "inactive"},
      {"smiles": "O=C(O)c1cccc(C(=O)O)n1", "outcome": "inactive"},
      {"smiles": "CCOC(=O)c1nc(C(Cl)(Cl)Cl)n(-c2ccc(Cl)cc2Cl)n1", "outcome": "inactive"},
      {"smiles": "CCCCCCCCCCCCOC(=O)c1cc(O)c(O)c(O)c1", "outcome": "inactive"},
      {"smiles": "Oc1cccc2c(O)cccc12", "AC50": "12.3 µM (active)"},
      {"smiles": "CC1CNCC(C)O1", "note": "(stereo not given)", "outcome": "inactive"},
      {"smiles": "NCc1cccc(CN)c1", "outcome": "inactive"},
      {"smiles": "CCN(CCC#N)c1ccccc1", "outcome": "inactive"},
      {"smiles": "COc1ccccc1NC(=O)c1cc2ccccc2cc1O", "outcome": "inactive"},
      {"smiles": "CCCCCCCCCCCC[N+](C)(C)CCCCCCCCCCCC", "outcome": "inactive"},
      {"smiles": "CCCCCCOC(=O)c1ccc(O)cc1", "AC50": "8.86 µM (active)"},
      {"smiles": "CCCCc1oc2ccccc2c1C(=O)c1cc(I)c(OCCN(CC)CC)c(I)c1", "outcome": "inactive"},
      {"smiles": "NC(C(F)(F)F)C(F)(F)F", "outcome": "inactive"},
      {"smiles": "O=C(Nc1ccc(Cl)c(Cl)c1)c1cc(Cl)cc(Cl)c1O", "outcome": "inactive"},
      {"smiles": "Clc1ccc(Nc2nnc(Cc3ccncc3)c3ccccc23)cc1", "outcome": "inactive"},
      {"smiles": "CC=O", "outcome": "inactive"},
      {"smiles": "CC1CCC(C(=O)O)CC1", "note": "(stereo not given)", "AC50": "30.5 µM (active)"},
      {"smiles": "O=C1C=CC(=O)N1c1cccc(N2C(=O)C=CC2=O)c1", "outcome": "inactive"},
      {"smiles": "Nc1ccn([C@@H]2O[C@H](CO)[C@@H](O)C2O)c(=O)n1", "note": "(stereo not given in full)", "outcome": "inactive"},
      {"smiles": "Brc1cc(Br)c(Oc2c(Br)cc(Br)c(Br)c2Br)cc1Br", "outcome": "inactive"},
      {"smiles": "FC(F)(F)C(F)(F)C(F)(F)C(F)(F)I", "outcome": "inactive"},
      {"smiles": "C[C@]12CC[C@@H]3c4ccc(O)cc4CC[C@H]3[C@@H]1CC[C@@H]2OC(=O)CCC1CCCC1", "AC50": "0.0823 µM (active)"},
      {"smiles": "NCCN", "outcome": "inactive"},
      {"smiles": "C=CC(F)(F)C(F)(F)C(F)(F)C(F)(F)F", "outcome": "inactive"},
      {"smiles": "C=CC(=O)OCCN(CC)CC", "outcome": "inactive"},
      {"smiles": "FC(F)(F)C1(F)C(F)(F)C(F)(F)C(F)(F)C(F)(C(F)(F)F)C1(F)F", "note": "(stereo not given)", "outcome": "inactive"},
      {"smiles": "CCCCCCCCCCCCCC[n+]1ccccc1", "outcome": "inactive"},
      {"smiles": "Cc1ccc(C(=O)c2ccccc2)cc1", "AC50": "27.2 µM (active)"},
      {"smiles": "Oc1cc2ccccc2cc1O", "AC50": "100 µM (active)"},
      {"smiles": "O=c1cc(-c2ccccc2)oc2ccc3ccccc3c12", "AC50": "1.19 µM (active) and 521 nM (active)"},
      {"smiles": "CC(C)(c1ccc(Oc2ccc(N)cc2)cc1)c1ccc(Oc2ccc(N)cc2)cc1", "outcome": "inactive"}
    ]}
  ]
}
